What all share (experiment): NCI-60 one-dose screen, 48 h (100 = growth as untreated, 0 = no growth, -100 = all killed)
Holding throughout (conditions): 10 µM unless noted

The test system of test [1] is DU-145 prostate.
For test [2], the system named is K-562 leukemia.
Test [3] concerns MALME-3M melanoma.
In test [4] the test system is MDA-MB-231 breast.
For test [5], the system named is RXF 393 renal.
Test [6] has as its system SF-268 CNS.
The subject of test [7] is SF-295 CNS.
The test system of test [8] is SF-539 CNS.
Test [9] deals with UACC-257 melanoma.
In test [10] the test system is M14 melanoma.

Drawing on PubChem BioAssay (NCI), this text covers growth for 26 compounds.

Compounds without any hit were thinned out: in the full panel of roughly 83,000, 20% have a hit.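 In brief: 96-well plates, 48 h treatment, single concentration, percent growth endpoint.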 Values without a mark were called inactive. Activity calls are given as the source filed them. Rule for the calls: active = growth percent below 10; inactive = the rest.

As for `CCOC(=O)CCN(CC(C)C)C(=S)Nc1ccccc1`, the growth is 108% in [1]; 103% in test [2]; 102% in test [3]; 106% in test [4]; 122% in [5]; 104% in test [6]. In addition, the growth in [7] was 101%; in test [8] it was 100%; in test [9], 102%; in test [10], 99%.

In the case of `CCOc1cccc(-c2nc(N)nc(Nc3ccccc3SSc3ccccc3Nc3nc(N)nc(-c4cccc(OCC)c4)n3)n2)c1`, the growth was 83.9% in test [1]; 68.9% in test [2]; 97% in test [3]; 51.7% in test [4]; 92.4% in [5]; 25.1% in [6]. Also, the growth in [7] is 5.56% (active); in test [8], 93.2%; in test [9], 118%; in test [10], 69.4%.

As to `O=C(Nc1ccc(-c2ccc3c(c2)NC(=O)/C3=C\c2ccc[nH]2)cc1)NC1CC1`, the growth was 103% in test [1]; 92.5% in test [2]; 105% in test [3]; 101% in test [4]; 99.1% in test [5]; 103% in [6]. The growth in [7] was 90.8%; in test [8], 71.5%; in test [9] it was 117%; in [10] it was 94%.

`COc1ccc(C(=O)C2C(C#N)C(C#N)C3C=Cc4ccccc4N32)cc1` (stereo not given): the growth in test [1] was 24.2%; in test [2], 11.5%; in test [3] it was 38.6%; in test [4] it was 29%; in test [5], -21.8% (active); in [6], 55.7%. In addition, the growth in test [7] is 22.5%; in [8], -20.9% (active); in test [9], 82.9%; in [10], -6.64% (active).

As for `N#C/C(=C\c1ccc(C(F)(F)F)cc1)c1cc2ccccc2[nH]1`, the growth in test [1] was 105%; in [2], 90.3%; in test [3], 103%; in test [4] it was 92.7%; in [5], 113%; in test [6], 99.4%. For the same compound, the growth is 99.8% in test [7], 107% in test [8], 104% in [9] and 108% in test [10].

On to `COc1ccc(C/C(C)=C(/c2ccc(OCCCN(C)C)cc2)c2ccc(OC(C)=O)cc2)cc1`, for which the growth is 89.2% in [1]; 3.38% (active) in [2]; 79% in test [3]; 66.8% in test [4]; 65.6% in test [5]; 71% in test [6]. Moreover, the growth in test [7] is 27.1%; in [8], 72.6%; in [9], 73.6%; in test [10], 50.6%.

Consider `Cc1c(C(=O)NCCC(=O)NO)sc2ncnc(Nc3ccc(F)c(Cl)c3)c12`, for which the growth in test [1] is 111%; in [2], 113%; in [3], 113%; in test [4], 103%; in test [5], 102%; in test [6], 96.5%. The growth was 96.1% in test [7], 98% in test [8], 99.7% in [9] and 105% in [10].

In the case of `O=S(=O)(NCCCNc1nccc(-c2c(-c3cccc(F)c3)nc3sccn23)n1)c1cccc2ccccc12`, the growth in [1] is 49.9%; in test [2] it was 15.2%; in test [3] it was 78.7%; in test [4], 4.05% (active); in test [5], 62.9%; in [6] it was 44.5%. The growth in [7] is 34.6%; in [8], 72.8%; in [9], 72.9%; in [10], 42.7%.

Regarding `CC1(C)CC[C@]23CC[C@]4(C)[C@H](CC[C@@H]5[C@@]6(C)CCCNC(C)(C)[C@@H]6CC[C@]54C)[C@H]2[C@H]1OC3`, the growth in test [1] was -8.9% (active); in test [2] it was -39.7% (active); in [3], -63.4% (active); in [4], -62.8% (active); in test [5] it was -65.3% (active); in test [6], 38.2%. The growth was -65% (active) in test [7], 38.7% in test [8], 45.1% in test [9] and -77.2% (active) in [10].

In the case of `COc1ccccc1/C=C1\Oc2cc(OCCN3CCCC3)ccc2C1=O`, the growth in test [1] was 89.2%; in test [2], -5.04% (active); in test [3], 104%; in test [4] it was 81.8%; in test [5], 71.5%; in test [6], 91.3%. The growth in test [7] is 95.4%; in test [8], 85.9%; in test [9] it was 95%; in test [10], 77.2%.

With `COc1cc2cc(CN3CCN(c4nccc(-c5ccc6ccccc6c5)n4)CC3)c(=O)[nH]c2cc1OC`, the growth in [1] is 74%; in test [2] it was 13.6%; in test [3], 103%; in test [4], 73.8%; in test [5], 81.8%; in [6], 94%. The growth in test [7] is 101%; in test [8] it was 110%; in [9] it was 77%; in test [10], 109%.

For `COc1ccc(C(=O)/C=C/c2cc3ccccc3n3nnnc23)cc1`, the growth is 115% in [1]; 91.8% in [2]; 108% in test [3]; 106% in [4]; 106% in [5]; 108% in test [6]. Further, the growth in [7] was 102%; in test [8] it was 107%; in test [9] it was 114%; in test [10], 110%.

`COc1ccc(C(=O)CSc2nc(-c3cc(OC)ccc3OC)cc(-c3ccc(Cl)cc3)c2C#N)cc1`: the growth in test [1] is 65.9%; in [2], 77.9%; in test [3] it was -6.38% (active); in test [4] it was 33.2%; in test [5], 26.5%; in test [6], 59.2%. Besides, the growth is 18.5% in test [7], 30.5% in [8], 58% in [9] and 48.6% in [10].

As to `CCOC(=O)Oc1c(OC)cc(C(=O)c2ccc(OC)c(OC(=O)CCl)c2OC)cc1OC`, the growth in test [1] was 12.5%; in [2], 10.4%; in test [3], 50.8%; in test [4] it was 33%; in test [5], -17.9% (active); in [6], 43.8%. The growth in test [7] was 20.7%; in [8] it was -16.9% (active); in test [9] it was 48.5%; in test [10], -15% (active).

As to `Cc1cc(C(=O)/C=C/c2ccc[nH]2)ccc1-n1ccc(C(F)(F)F)n1`, the growth is 96% in [1]; 53.3% in test [2]; 94.7% in test [3]; 30.6% in test [4]; 21.2% in [5]; 49.1% in test [6]. Moreover, the growth is 85% in [7], 13.5% in test [8], 97.4% in test [9] and 90.5% in test [10].

For `C=C1C(=O)O[C@H]2[C@H]1CC/C(C(=O)NCCCCCNC(=O)/C1=C/CC[C@@]3(C)O[C@H]3[C@H]3OC(=O)C(=C)[C@@H]3CC1)=C\CC[C@@]1(C)O[C@@H]21`, the growth in [1] is 104%; in test [2] it was 114%; in test [3], 96.2%; in [4], 106%; in test [5] it was 110%; in [6] it was 96.1%. The growth in test [7] was 105%; in [8], 105%; in test [9], 97.7%; in test [10] it was 92.3%.

In the case of `CCCCCCCCCCCCCCCC[N+]1(C)CCN(SN2CC[N+](C)(CCCCCCCCCCCCCCCC)CC2)CC1`, the growth is 70.5% in [1]; 40.4% in test [2]; 78.4% in [3]; 53.9% in test [4]; -7.8% (active) in test [5]; 64.4% in test [6]. For the same compound, the growth in [7] was 71.2%; in [8], 48.7%; in [9], 92.9%; in test [10] it was 20.8%.

With `O=C(CCN1CCCC1)Nc1ccc2c(NCCc3ccccc3)c3ccccc3nc2c1`, the growth was -23.3% (active) in [1]; -17.1% (active) in test [2]; -92.6% (active) in test [3]; -32.5% (active) in [4]; -47.9% (active) in test [5]; -55% (active) in test [6]. The growth is -2.88% (active) in test [7], -67.2% (active) in test [8], -8.54% (active) in [9] and -61.8% (active) in [10].

As for `O=[N+]([O-])CC(c1ccccc1)c1c[nH]c2ccccc12` (stereo not given), the growth in test [1] was 84.1%; in [2] it was 10%; in test [3], 57.3%; in [4], 46.1%; in [5] it was 64.3%; in [6], 65.1%. Also, the growth in [7] was 44.1%; in test [8], 50.2%; in test [9], 55.8%; in test [10], 23.2%.

For the compound `COc1cc2nc(-c3ccc(C(F)(F)F)cc3)cc(OCCN3CCCCC3)c2cc1OC`, the growth in test [1] was 70.9%; in [2], 53.4%; in [3], 74.4%; in [4], 54.1%; in test [5], 62.4%; in [6], 75.8%. Besides, the growth was 77.5% in test [7], 74.4% in test [8], 36.6% in test [9] and -11.8% (active) in test [10].

As to `COc1cc2oc(-c3cccc(C(=O)Nc4ccc(Br)cc4)c3)cc(=O)c2c(OC)c1OC`, the growth in [1] is 57.6%; in test [2], 48.9%; in test [3] it was 80.9%; in [4], 30.8%; in [5] it was -2.47% (active); in test [6], 61.8%. Moreover, the growth in [7] is 52.9%; in [8] it was 65%; in test [9], 80.1%; in [10], 27%.

`O=C(Cc1ccc(/C=C/C(=O)c2ncc[nH]2)cc1)Nc1ccc(Cl)cc1`: the growth in test [1] is 18.4%; in test [2], 8.02% (active); in test [3] it was 89.3%; in test [4], 22.3%; in test [5], 49.7%; in test [6], 12%. Besides, the growth in test [7] is 8.31% (active); in test [8], -23.1% (active); in test [9], 78.7%; in test [10], 63.6%.

As for `CCCOc1ccc(/C=N/Nc2cc(C)nc3ccc(Cl)cc23)cc1`, the growth in test [1] is 24.2%; in test [2], -37% (active); in test [3] it was -59% (active); in [4], 60.1%; in [5] it was -18.9% (active); in test [6], 83.8%. Besides, the growth in test [7] is -74.3% (active); in test [8], -62.6% (active); in [9] it was 89.8%; in [10], -29.8% (active).

As for `CCC(=O)Oc1ccc(/C(=C(\C)c2ccccc2)c2ccc(OCCN3CCCCC3)cc2)cc1`, the growth in [1] was 91.5%; in test [2], 17.1%; in [3], 79%; in test [4], 91.1%; in test [5], 73.9%; in test [6], 80.3%. Further, the growth was 86.5% in test [7], 62.2% in [8], 72.1% in test [9] and 72.3% in test [10].

In the case of `COc1cc2nc(-c3ccc(Cl)cc3)cc(OCCCN3CCOCC3)c2cc1OC`, the growth was 43.8% in test [1]; 10.3% in [2]; 64.9% in [3]; 27.2% in test [4]; 28.7% in [5]; 63.2% in test [6]. Also, the growth in test [7] is -39% (active); in test [8], 64.1%; in test [9] it was 1.42% (active); in test [10], -37.9% (active).

With `O=C(CNCCN1CCOCC1)N1c2cccc3cccc(c23)N(C(=O)CNCCN2CCOCC2)C1c1cn(-c2ccccc2)nc1-c1cccc([N+](=O)[O-])c1`, the growth in [1] is 87.8%; in [2], -21.4% (active); in test [3], -87.3% (active); in [4] it was 54.4%; in [5] it was 47.9%; in [6] it was 69.6%. Besides, the growth is 100% in test [7], 63.3% in test [8], 90.3% in [9] and -16.1% (active) in test [10].
